Reference: PubChem BioAssay AID2444 (National Center for Advancing Translational Sciences (NCATS), 2010)
Some of the results follow. Inconclusive results are not listed. The source made the active and inactive calls. Calls follow the shape of the full dose curve.

The compounds below were run against Thyroid hormone receptor beta (Homo sapiens) (UniProt P10828) (assay: Protein Interaction Secondary Assay for Inhibitors of the Interaction of Thyroid Hormone Receptor and Steroid Receptor Coregulator 2, Alpha Screen). Conditions: AlphaScreen TRb LBD-SRC2 peptide binding, luminescence.
Chain of Thyroid hormone receptor beta (Homo sapiens) (P10828 whole entry, looked up, the tested form may be a part): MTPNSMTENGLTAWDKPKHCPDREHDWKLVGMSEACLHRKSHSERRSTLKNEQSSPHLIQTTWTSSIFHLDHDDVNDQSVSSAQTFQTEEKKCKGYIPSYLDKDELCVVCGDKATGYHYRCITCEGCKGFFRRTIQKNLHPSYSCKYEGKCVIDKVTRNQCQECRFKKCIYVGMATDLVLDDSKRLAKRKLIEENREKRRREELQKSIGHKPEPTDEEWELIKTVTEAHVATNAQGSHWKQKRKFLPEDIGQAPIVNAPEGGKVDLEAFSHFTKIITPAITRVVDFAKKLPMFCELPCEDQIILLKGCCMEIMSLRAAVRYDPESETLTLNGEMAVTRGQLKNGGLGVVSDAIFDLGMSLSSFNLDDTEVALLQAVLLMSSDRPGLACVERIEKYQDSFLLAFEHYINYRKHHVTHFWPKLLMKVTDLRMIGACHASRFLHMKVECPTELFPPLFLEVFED
Text: NIH Molecular Libraries Probe Production Network [MLPCN] NIH Chemical Genomics Center [NCGC] MLPCN Grant: DK058080 Assay Provider: R. Kip Guy, St. Jude Children's Research Hospital NCGC Assay Overview: Thyroid receptor (TR) regulates many homeostatic processes including basal metabolism, cardiovascular function, body weight, and lipid trafficking. TR modulators are potential therapeutics for obesity and hyperlipidemias but current thyroid analogs have undesirable side effects, particularly cardiac stimulation. To confirm that inhibitors specifically prevent the interaction of TR with the steroid receptor coregulator 2 (SRC2), an orthogonal TR-SRC2 interaction assay using Alpha Screen (PerkinElmer) was employed. […] Small molecule inhibitors that block the interaction of TR and SRC2 are detected by a decrease in chemiluminescence.
NCGC Assay Protocol Summary: Fifteen uL/well of 100 nM TRb and 100 nM SRC2-2-peg2-biotin in buffer (25 mM HEPES, 100 mM NaCl, 1 mM DTT, 0.1% BSA, 0.01% NP-40) was dispensed into white 384 well Optiplates (PerkinElmer). […] After 30 min incubation, 5 uL of streptavidin donor beads were added and after 90 min incubation, the plates were read by an Envision (Perkin Elmer) to detect luminescence of the donor and acceptor bead interaction (680 nm excitation and 520-620 nm emission).
With `O=C(COC(=O)c1cccc([N+](=O)[O-])c1)NC1C2CC3CC(C2)CC1C3` (stereo unspecified) the outcome was “inactive”.
